A short description of test [1]: qHTS assay to identify small molecule inhibitors of chordoma cells - UCH-1 (AID 1259355). Also: nearly all actives have a fitted effect of over 55% in size. Particulars: UCH-1 chordoma viability, CellTiter-Glo, 48 h, combination; series mostly up to 46.1 µM. Summed up:
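A 48hr growth-inhibition format: each drug tested at 15 concentrations together with added auranofin, camptothecin, doxorubicin, rubitecan and topotecan, with cell viability quantified as CellTiter-Glo luminescence.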
A general note: qHTS replaces the single test concentration by a dilution series.

Test [2] is described as follows: qHTS assay to identify small molecule inhibitors of chordoma cells - UCH-2 (AID 1259356). The following applies: UCH-2 chordoma viability, CellTiter-Glo ATP luminescence, 48 h; series mostly up to 46.1 µM.
Test [3] in a line: qHTS assay for measurement of the activity of small molecule inhibitors on Zika virus induced Caspase-3 activity in human iPSC derived neural progenitor cells (hNPCs) (AID 1224857). Also: nearly all actives have a fitted effect of over 65% in size. Particulars: hNPCs ZIKV-induced caspase-3/7, Caspase-Glo luminescence, 6 h; series mostly up to 45.7 µM. Summed up: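 In medium with heparin 2 ug/ml and cyclopamine 2 uM, hNPCs (350 cells/well) received compound for one hour and then Zika virus at 2 FFU/cell; caspase activity was measured by Caspase-Glo 3/7 luminescence 6 h post-infection.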

Molecules are shown by their SMILES. Results filed as inconclusive are left out. The source made the active and inactive calls. Calls follow the shape of the dose curve; as a rule, active = well fitted curve in the direction sought with a large enough effect; inconclusive = small, poorly fitted or top-dose-only effect, or another doubt; inactive = no such curve, though single readings can be large; an effect the other way counts as inactive or inconclusive.

For the compound `CN1C(=O)C(O)N=C(c2ccccc2)c2cc(Cl)ccc21` (stereo not given), the outcome in test [1] and in test [2] was inactive.
As to `COP(=S)(OC)SCN1C(=O)c2ccccc2C1=O`, the result in test [1] and in test [2] was inactive.
`O=C1Nc2ccc(Cl)cc2C(c2ccccc2)=NC1O` (stereo not given): the outcome in test [1] and in test [2] was inactive.
Take `CC(C)(C)NCC(O)c1cc(Cl)c(N)c(C(F)(F)F)c1` (stereo not given): the call in test [3], in test [1] and in test [2] was inactive.
For the compound `O=C(Nc1ccc(Br)cc1)c1cc(Br)cc(Br)c1O`, the outcome in test [1] and in test [2] was inactive.
As for `CC(=O)OCC1=C(C(=O)O)N2C(=O)[C@@H](N)[C@H]2SC1`, the result in test [3], in test [1] and in test [2] was inactive.
Regarding `CCOP(=S)(OCC)Oc1ccc2c(C)c(Cl)c(=O)oc2c1`, the outcome in test [1] and in test [2] was inactive.
On to `Cc1nnc2n1-c1ccc(Cl)cc1C(c1ccccc1Cl)=NC2`, for which the outcome in test [1] and in test [2] was inactive.
`CN1C[C@H](C(=O)N[C@]2(C)O[C@@]3(O)[C@@H]4CCCN4C(=O)[C@H](Cc4ccccc4)N3C2=O)C=C2c3cccc4[nH]cc(c34)C[C@H]21`: in test [2], the compound was called inactive.
`C[C@@H](N)[C@@H](O)c1ccccc1`: the call in test [3], in test [1] and in test [2] was inactive.
`Oc1ccc(Cl)cc1`: the result in test [3], in test [1] and in test [2] was inactive.
Regarding `O=C1Nc2ccc(Cl)cc2C(c2ccccc2Cl)=NC1O` (stereo not given), the result in test [1] and in test [2] was inactive.
With `O=C(N/N=C/c1ccc([N+](=O)[O-])o1)c1cc([N+](=O)[O-])cc([N+](=O)[O-])c1O`, the outcome in test [3], in test [1] and in test [2] was inactive.
Turning to `CCCC(C)(COC(N)=O)COC(N)=O`, the outcome in test [1] and in test [2] was inactive.
On to `Clc1cccc(SC2CCNCC2)n1`, for which the call in test [3], in test [1] and in test [2] was inactive.

The values are drawn from PubChem BioAssay (NCATS).
